Activity calls are given as the source filed them.

Experiment [1] is described as follows: small molecules captured by biotinylated probe aFSTL3 – biochemical, small-molecule microarray, fluorescence 635/667, stem cell growth factor project, primary screen (AID 1064).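 Further: measures binding of the biotinylated anti-FSTL3 antibody to printed compounds.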 Conditions: higher = more signal.
Experiment [2] in a line: binders from COS7 lysate, DM2A8 probe, primary screen, torsin A project, cell lysate, small-molecule microarray, fluorescence 635/667 (AID 1065). Conditions: higher = more signal, COS7 lysate expressing mutant human TOR1A.
Experiment [3] is described as follows: small molecules captured by biotinylated probe aFGF2 – biochemical, small-molecule microarray, fluorescence 635/667, stem cell growth factor project, primary screen (AID 1067).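 Further: measures binding of biotinylated aFGF2 protein to printed compounds on slides; z-score merges feature fluorescence and signal-to-noise across triplicate slides.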 Conditions: higher = more signal.
Experiment [4] is described as follows: small molecules captured by biotinylated probe aFGF10 – biochemical, small-molecule microarray, fluorescence 635/667, stem cell growth factor project, primary screen (AID 1071).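 Further: score merges 667 nm spot intensity and signal to noise from triplicate slides.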 Conditions: higher = more signal.
The target of experiment [5] is Neurogenic locus notch homolog protein 2 (Homo sapiens) (UniProt Q04721). The experiment in a line: small molecules binding Notch2 protein – biochemical, small-molecule microarray, 635 nm fluorescence, stem cell growth factors, primary screen (AID 1073). Conditions: higher = more signal.
Experiment [6] concerns the target Pro-neuregulin-1, membrane-bound isoform (Homo sapiens) (UniProt Q02297). The experiment in a line: small molecules binding neuregulin-1 protein – biochemical, small-molecule microarray, fluorescence 635/667, psychiatric disease protein project, primary screen (AID 1075).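 Further: score combines 667 nm spot fluorescence with signal to noise.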 Conditions: NRG1 binding, 635 nm fluorescence, higher = more signal.
Experiment [7] has as its system Neuregulin-1 EGF-like domain. The experiment in a line: small molecules binding NRG1 EGF domain – biochemical, small-molecule microarray, 635 nm fluorescence, primary screen (AID 1081).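 Further: binding of the protein to compounds printed on small-molecule microarray slides.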 Conditions: higher = more signal.
The nature of experiment [8]: FRG1 expression reporter modulators in myotubes – cell-based, C2C12 myotubes, firefly/Renilla luciferase, luminescence, FRG1 inhibition for FSHD, primary screen (AID 1084). Conditions: FRG1 promoter luciferase, higher = more signal, called active from +8 up or from −8 down.
A short description of experiment [9]: small molecules captured by biotinylated probe aFST – biochemical, small-molecule microarray, fluorescence 635/667, stem cell growth factor project, primary screen (AID 1086).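 Further: score merges 667 nm fluorescence with signal-to-noise of each printed compound spot.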 Conditions: higher = more signal.
The nature of experiment [10]: binders of probe aHhip on microarray, primary screen, stem cell growth factor project, biochemical, small-molecule microarray, fluorescence 635/667 (AID 1087).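 Further: score merges spot fluorescence at 667nm with spot signal to noise ratio.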 Conditions: higher = more signal.
The subject of experiment [11] is PRMT1 (protein arginine N-methyltransferase 1). In words: small molecules binding arginine methyltransferase PRMT1 – biochemical, small-molecule microarray, 635 nm fluorescence, primary screen (AID 1088).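 Further: binding of Prmt1 protein to compounds spotted on small-molecule microarray slides.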 Conditions: higher = more signal.
Experiment [12] can be described thus: growth effects on S. cerevisiae YJM789 – YJM789 clinical isolate, OD600, 24 h, basal, primary screen (AID 1089).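 Further: growth of clinical yeast isolate S. cerevisiae YJM 789 seeded 1000 cells per well; test concentration not given here.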 Conditions: higher = more signal, called active from +8 up or from −8 down.
The nature of experiment [13]: S. pombe growth modifiers, basal conditions – strain 972, OD600, 24 h, no modulator, primary screen (AID 1090).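 Further: basal condition with compound alone and no growth modifier present; test concentration not given here.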 Conditions: S. pombe 972 growth, higher = more signal, called active from +8 up or from −8 down.
Experiment [14] in a line: budding yeast growth modifiers under rapamycin – strain BY4716, OD600, 96 h, primary screen (AID 1091). Further: test concentration not given here. Conditions: S. cerevisiae BY4716 + rapamycin, higher = more signal, called active from +8 up or from −8 down.
The target of experiment [15] is Torsin-1A-interacting protein 2 (Homo sapiens) (UniProt Q8NFQ8). The experiment in a line: small molecules binding lysate-expressed LULL1 – cell lysate, human LULL1 lysate, 635/667 nm fluorescence, primary screen (AID 1092).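 Further: probe is lysate of COS7 cells overexpressing human LULL1; score merges per-feature 667 nm fluorescence with signal-to-noise.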 Conditions: small-molecule microarray, hLULL1 lysate binding, 635 nm fluorescence; higher = more signal.
Experiment [16] is described as follows: optical density change of DRC41 E. coli – strain DRC41, OD650, 24 h, E. coli filamentation project, primary screen (AID 1093).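 Further: MC1000 strain lacking acrAB efflux and sulA so SOS filamentation is blocked; test concentration not given here.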 Conditions: E. coli DRC41 growth, higher = more signal, called active from +8 up or from −8 down.
The nature of experiment [17]: probe aLefty2 binding to arrayed compounds – biochemical, biotinylated probe, 635/667 nm fluorescence, primary screen (AID 1094).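 Further: score merges spot fluorescence near 667 nm with spot signal-to-noise ratio.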 Conditions: small-molecule microarray, higher = more signal.
The test system of experiment [18] is Noggin (protein binding on small-molecule microarray). The experiment in a line: small molecules binding Noggin protein – biochemical, 635/667 nm fluorescence, primary screen (AID 1095).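 Further: score merges 667 nm feature fluorescence with signal to noise over triplicate slides.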 Conditions: 635 nm fluorescence, higher = more signal.
In experiment [19] the target is Neurogenic locus notch homolog protein 3 (Homo sapiens) (UniProt Q9UM47). In words: small molecules binding NOTCH3 protein – biochemical, 635/667 nm fluorescence, primary screen (AID 1096). Conditions: small-molecule microarray, 635 nm fluorescence, higher = more signal.
Experiment [20] can be described thus: probe aEGFR binding to arrayed compounds – biochemical, biotinylated probe, 635/667 nm fluorescence, primary screen (AID 1097).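 Further: probe is a biotinylated anti-EGFR antibody binding compounds printed on slides; score combines fluorescence near 667 nm and signal to noise of each spot.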 Conditions: small-molecule microarray, higher = more signal.

Sequence of Neurogenic locus notch homolog protein 2 (Homo sapiens) (Q04721 whole entry, looked up, canonical isoform): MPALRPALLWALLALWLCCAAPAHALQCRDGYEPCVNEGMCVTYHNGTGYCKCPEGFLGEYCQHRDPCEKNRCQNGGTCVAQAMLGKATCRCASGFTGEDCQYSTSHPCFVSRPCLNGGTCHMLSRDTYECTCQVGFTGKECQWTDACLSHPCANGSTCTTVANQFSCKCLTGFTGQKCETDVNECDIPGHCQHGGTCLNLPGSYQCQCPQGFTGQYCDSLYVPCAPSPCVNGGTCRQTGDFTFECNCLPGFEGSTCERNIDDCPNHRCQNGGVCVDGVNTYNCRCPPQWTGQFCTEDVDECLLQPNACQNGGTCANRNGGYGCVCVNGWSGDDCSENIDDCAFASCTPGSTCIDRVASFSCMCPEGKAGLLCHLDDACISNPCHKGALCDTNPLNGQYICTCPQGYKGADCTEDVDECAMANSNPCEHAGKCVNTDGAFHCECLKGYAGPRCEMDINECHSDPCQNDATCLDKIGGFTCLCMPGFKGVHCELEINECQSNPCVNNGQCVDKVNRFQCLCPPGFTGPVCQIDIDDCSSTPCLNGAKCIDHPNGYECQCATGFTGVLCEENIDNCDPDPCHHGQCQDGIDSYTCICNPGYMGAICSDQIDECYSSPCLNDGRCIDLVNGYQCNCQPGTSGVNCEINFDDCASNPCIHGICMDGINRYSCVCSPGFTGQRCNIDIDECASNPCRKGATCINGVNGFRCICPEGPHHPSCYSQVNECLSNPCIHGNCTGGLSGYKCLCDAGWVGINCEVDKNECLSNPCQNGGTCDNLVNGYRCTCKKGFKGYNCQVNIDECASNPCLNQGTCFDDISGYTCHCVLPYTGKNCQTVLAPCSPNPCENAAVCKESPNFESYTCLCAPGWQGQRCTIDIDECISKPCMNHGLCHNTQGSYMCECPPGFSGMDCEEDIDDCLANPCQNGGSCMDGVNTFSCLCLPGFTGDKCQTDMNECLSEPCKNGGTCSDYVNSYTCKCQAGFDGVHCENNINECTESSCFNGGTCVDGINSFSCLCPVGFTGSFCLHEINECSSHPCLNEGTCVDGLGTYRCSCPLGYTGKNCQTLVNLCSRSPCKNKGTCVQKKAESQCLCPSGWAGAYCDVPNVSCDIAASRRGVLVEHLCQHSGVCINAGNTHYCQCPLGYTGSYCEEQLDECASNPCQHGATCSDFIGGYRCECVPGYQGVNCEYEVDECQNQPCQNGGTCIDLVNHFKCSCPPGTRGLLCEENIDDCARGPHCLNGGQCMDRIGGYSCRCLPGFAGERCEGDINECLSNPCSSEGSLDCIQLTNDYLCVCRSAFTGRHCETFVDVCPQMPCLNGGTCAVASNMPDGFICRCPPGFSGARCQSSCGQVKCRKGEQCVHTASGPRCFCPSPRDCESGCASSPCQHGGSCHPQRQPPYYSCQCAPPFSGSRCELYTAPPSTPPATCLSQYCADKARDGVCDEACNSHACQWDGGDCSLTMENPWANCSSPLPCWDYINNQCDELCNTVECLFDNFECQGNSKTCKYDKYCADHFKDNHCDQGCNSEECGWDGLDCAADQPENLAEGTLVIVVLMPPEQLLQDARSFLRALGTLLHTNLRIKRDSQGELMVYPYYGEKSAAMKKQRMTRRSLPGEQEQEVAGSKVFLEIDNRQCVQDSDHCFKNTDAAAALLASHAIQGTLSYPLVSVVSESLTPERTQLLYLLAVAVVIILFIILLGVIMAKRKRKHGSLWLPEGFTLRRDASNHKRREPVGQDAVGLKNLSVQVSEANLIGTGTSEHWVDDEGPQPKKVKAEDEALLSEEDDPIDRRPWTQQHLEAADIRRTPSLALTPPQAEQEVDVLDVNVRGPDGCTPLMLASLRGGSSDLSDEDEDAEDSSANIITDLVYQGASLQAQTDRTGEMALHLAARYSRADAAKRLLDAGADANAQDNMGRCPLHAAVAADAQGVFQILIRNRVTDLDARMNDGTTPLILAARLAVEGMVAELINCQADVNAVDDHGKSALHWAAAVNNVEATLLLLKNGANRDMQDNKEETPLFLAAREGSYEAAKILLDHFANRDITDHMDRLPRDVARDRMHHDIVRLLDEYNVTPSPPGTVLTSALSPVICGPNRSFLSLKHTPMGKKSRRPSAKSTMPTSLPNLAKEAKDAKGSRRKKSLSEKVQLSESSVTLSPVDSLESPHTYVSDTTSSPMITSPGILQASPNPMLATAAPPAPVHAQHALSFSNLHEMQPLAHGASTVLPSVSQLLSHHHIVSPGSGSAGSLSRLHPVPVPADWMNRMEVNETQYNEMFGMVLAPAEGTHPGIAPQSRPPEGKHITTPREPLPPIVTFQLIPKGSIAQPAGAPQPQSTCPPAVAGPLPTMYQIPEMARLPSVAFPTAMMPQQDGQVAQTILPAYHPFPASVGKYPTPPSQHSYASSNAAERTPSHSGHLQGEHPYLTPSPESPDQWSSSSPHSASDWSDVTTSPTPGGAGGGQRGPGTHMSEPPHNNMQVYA
Sequence of Pro-neuregulin-1, membrane-bound isoform (Homo sapiens) (Q02297 whole entry, looked up, the tested form may be a part, canonical isoform): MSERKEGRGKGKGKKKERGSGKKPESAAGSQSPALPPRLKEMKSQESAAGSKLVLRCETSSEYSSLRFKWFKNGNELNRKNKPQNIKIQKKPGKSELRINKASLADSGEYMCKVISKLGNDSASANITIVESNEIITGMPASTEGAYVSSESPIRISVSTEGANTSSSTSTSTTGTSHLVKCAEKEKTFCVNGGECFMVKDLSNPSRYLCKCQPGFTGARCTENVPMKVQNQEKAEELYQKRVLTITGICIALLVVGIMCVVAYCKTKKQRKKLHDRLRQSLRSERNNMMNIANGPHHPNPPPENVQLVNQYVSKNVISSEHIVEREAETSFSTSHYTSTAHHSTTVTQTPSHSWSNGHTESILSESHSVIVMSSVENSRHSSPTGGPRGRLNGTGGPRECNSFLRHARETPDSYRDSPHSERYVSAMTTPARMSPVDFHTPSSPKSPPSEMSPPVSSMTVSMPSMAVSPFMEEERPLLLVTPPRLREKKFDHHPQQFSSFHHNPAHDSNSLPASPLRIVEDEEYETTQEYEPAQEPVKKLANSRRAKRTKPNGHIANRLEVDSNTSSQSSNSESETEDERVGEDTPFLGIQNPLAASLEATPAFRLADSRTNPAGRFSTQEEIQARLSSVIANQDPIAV
Sequence of Torsin-1A-interacting protein 2 (Homo sapiens) (Q8NFQ8 whole entry, looked up): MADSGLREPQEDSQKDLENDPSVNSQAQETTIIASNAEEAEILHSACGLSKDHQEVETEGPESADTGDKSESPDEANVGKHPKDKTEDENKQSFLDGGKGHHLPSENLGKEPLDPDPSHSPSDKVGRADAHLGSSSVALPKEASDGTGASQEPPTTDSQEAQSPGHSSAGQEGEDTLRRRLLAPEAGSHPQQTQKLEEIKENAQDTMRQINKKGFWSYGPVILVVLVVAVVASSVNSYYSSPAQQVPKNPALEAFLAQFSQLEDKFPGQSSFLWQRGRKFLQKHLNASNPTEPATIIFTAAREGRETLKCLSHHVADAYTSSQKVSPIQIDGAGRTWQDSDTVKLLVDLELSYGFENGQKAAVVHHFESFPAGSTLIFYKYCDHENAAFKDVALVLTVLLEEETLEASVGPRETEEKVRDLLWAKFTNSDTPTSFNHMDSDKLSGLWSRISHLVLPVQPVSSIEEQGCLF

As for `C=CCN1C(=O)[C@]2(Cc3ccccc3)N=C(c3ccc(OCCCO)cc3)O[C@@H]2c2ccccc21`, the composite z-score was -0.0832 in experiment [1]; 0.481 in [2]; -0.0119 in experiment [3]; -0.0215 in [4]; 1.35 in [5]; 1.55 in experiment [6]. For the same compound, the composite z-score in experiment [7] is 1.41; in experiment [9] it was 0.395; in experiment [10], -0.0994; in [11], 1.53; in experiment [15], 3.13; in experiment [17], 0.295. The composite z-score turned out to be 1.2 in experiment [18], 1.15 in experiment [19] and 0.133 in experiment [20]. Moreover, the z-score in experiment [8] is -1.05 (inactive); in experiment [12] it was 0.331 (inactive); in experiment [13], -0.694 (inactive); in [14], 1.46 (inactive); in experiment [16], 0.482 (inactive).

Consider `COC(=O)[C@@]1(Cc2ccc(F)cc2)[C@H]2c3cc(C(=O)N(C)C)n(Cc4ccc(C)o4)c3C[C@H]2CN1C(=O)c1ccccc1`, for which the composite z-score in experiment [1] came to 2.58; in experiment [2], 3.31; in [3] it was 0.62; in experiment [4], 0.0793; in experiment [5], 0.0386; in experiment [6] it was 1.8. Also, the composite z-score was determined as 1.13 in experiment [7]; 2.31 in [9]; 0.683 in experiment [10]; 0.323 in experiment [11]; 3.05 in [15]; 1.26 in [17]. The figures for the composite z-score in experiment [18], in experiment [19] and in experiment [20] were -0.386, -0.124 and 0.763, respectively. Moreover, the z-score in experiment [8] is 0.626 (inactive); in experiment [12], -0.319 (inactive); in experiment [13], -7.9 (inactive); in experiment [14], 0.792 (inactive); in experiment [16], -0.386 (inactive).

Take `O=C(CS)NCCCCCNC(=O)[C@@H]1C[C@@H]2C(=O)NCC(=O)N2[C@@H]1c1ccc(O)cc1`: the composite z-score in experiment [1] was -0.0188; in experiment [2], 0.654; in [3], -0.11; in experiment [4], 0.0152; in experiment [5] it was -0.966; in experiment [6], 0.317. Further, the composite z-score in experiment [7] is 1.39; in experiment [9], -0.155; in experiment [10], -0.0003; in experiment [11] it was 1.08; in experiment [15], 1.47; in experiment [17], -0.124. The composite z-score was 0.362 in [18], 0.179 in [19] and -0.15 in experiment [20]. The z-score in experiment [8] is 0.111 (inactive); in experiment [12] it was 0.118 (inactive); in experiment [13], -0.771 (inactive); in [14], 0.494 (inactive); in experiment [16] it was 2.13 (inactive).

Regarding `O=C1C2C=CC(C(O)c3ccc4c(c3)OCO4)N(Nc3ccc([N+](=O)[O-])cc3)C2C(=O)N1c1ccccc1` (stereo not given), the composite z-score is -0.407 in [1]; 0.566 in experiment [2]; 0.0019 in experiment [3]; 0.791 in [4]; 1.05 in experiment [5]; 0.626 in [6]. In addition, the composite z-score in experiment [7] was 0.65; in [9], 0.314; in experiment [10], -0.134; in experiment [11], 0.66; in experiment [15], 1.97; in experiment [17] it was -0.222. Besides, the figures for the composite z-score in experiment [18], in [19] and in experiment [20] were -0.0077, 0.777 and 0.006, respectively. Besides, the z-score is -0.383 (inactive) in experiment [8]; -0.664 (inactive) in experiment [12]; 0.484 (inactive) in [13]; 1.36 (inactive) in [14]; -0.245 (inactive) in [16].

`[N-]=[N+]=NCc1ccccc1[C@H]1OC(c2ccc(OCCCO)cc2)=N[C@@]1(Cc1ccccc1)C(=O)N1CCCCC1`: the composite z-score in experiment [1] was -0.222; in experiment [2], 0.368; in [3], 0.022; in experiment [4] it was 0.78; in [5], 1.46; in experiment [6], 0.947. In addition, the composite z-score is 1.18 in experiment [7]; 0.573 in experiment [9]; -0.201 in experiment [10]; 1.55 in experiment [11]; 3.33 in experiment [15]; 0.0004 in [17]. Besides, the composite z-score in experiment [18] was 1.37; in [19] it was 1.13; in experiment [20] it was 0.038. For the same compound, the z-score in experiment [8] was -2.51 (inactive); in [12], -1.88 (inactive); in [13], -0.575 (inactive); in experiment [14], 1.32 (inactive); in [16] it was 1.56 (inactive).
